Test results: PubChem BioAssay AID624496 (National Center for Advancing Translational Sciences (NCATS), 2012)
Records with an inconclusive call do not appear. Calls of active or inactive are those of the source. Calls follow the shape of the dose curve; as a rule, active = well fitted inhibition curve with a large enough effect; inconclusive = small, poorly fitted or top-dose-only effect, or another doubt; inactive = no such curve, though single readings can be large or run the other way.

What follows are compounds tested against D(2) dopamine receptor (Homo sapiens) (UniProt P14416) (assay: HTS Assay for Allosteric Antagonists of the Human D2 Dopamine Receptor: SAR in Primary Assay.). Details: HEK293 T-REx D2 cells, calcium flux, dopamine EC80 antagonism; activity, negative = inhibition: at 41.8 µM (top of the series) unless noted.
D(2) dopamine receptor (Homo sapiens), sequence (P14416 whole entry, looked up): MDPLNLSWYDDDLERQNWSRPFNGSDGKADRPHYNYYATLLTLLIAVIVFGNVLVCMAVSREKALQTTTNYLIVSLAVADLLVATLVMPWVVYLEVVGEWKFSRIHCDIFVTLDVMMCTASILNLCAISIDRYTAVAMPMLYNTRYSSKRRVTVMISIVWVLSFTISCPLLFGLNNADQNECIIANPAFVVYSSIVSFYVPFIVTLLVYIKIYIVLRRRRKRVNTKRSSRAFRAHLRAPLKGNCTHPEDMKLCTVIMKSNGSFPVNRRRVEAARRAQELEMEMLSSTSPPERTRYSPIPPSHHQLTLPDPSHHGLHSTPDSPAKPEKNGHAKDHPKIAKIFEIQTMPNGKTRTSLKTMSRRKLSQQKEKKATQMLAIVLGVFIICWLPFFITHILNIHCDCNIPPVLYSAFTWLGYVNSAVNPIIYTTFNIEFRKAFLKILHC
Description: Dopamine receptors (DARs) are involved in the etiology and/or therapy of a number of neuropsychiatric and endocrine disorders. For instance, all receptor-based antiparkinsonian drugs work via stimulating the D2 DAR subtype whereas all FDA-approved antipsychotic agents are antagonists of this receptor. […] There are three different types of allosteric modulators that we are seeking, two of which will stimulate or augment receptor signaling, allosteric agonists and potentiators, while the third, allosteric antagonists, will attenuate receptor signaling. The present project is looking for compound antagonism after an EC80 addition of dopamine by tracking calcium flux in a […], inducible Hek293 Trex D2 cell line, which act through an allosteric site. NIH Chemical Genomics Center [NCGC] NIH Molecular Libraries Probe Centers Network [MLPCN] MLPCN Grant: NS064831 Assay Submitter (PI): David Sibley
Freshly passaged cells are plated in 1536 well black, clear bottom plates at a density of 4000 cells/well in 3 ul of complete media containing 1x tetracycline inducer. After an overnight incubation at 30 deg C in 5% CO2, cells are loaded with 2 ul of the no wash Calcium Assay Kit (ABD Bioquest) and incubated at room temperature for 30 to 90 minutes. Agonist read: A 10 cycle (1 second/cycle) baseline measurement is taken and then the FDSS online 1536 pintool delivers 23 nl of compound library (as well as dopamine controls) to the plate. The plate is measured for kinetically at 1 cycle/sec for 180 seconds. Following the 180 second read, 1 ul of an EC80 (negative modulation assay) is delivered by an onboard pipette head. Measurements are taken kinetically for an additional 180 seconds.
For `CCN1C(=O)c2ccccc2S(=O)c2ccc(C(=O)NCc3ccc(S(C)(=O)=O)cc3)cc21` (stereo not given), the Potency was 560 nM (active). `CCN1C(=O)c2ccccc2S(=O)c2ccc(C(=O)N(C)Cc3ccc(OC)cc3)cc21` (stereo not given) gave an activity, negative = inhibition of -112% [at 4.65 µM]. `CCN1C(=O)c2ccccc2Sc2ccc(C(=O)NCc3ccc(OC)cc3)cc21` was tested, and the Potency was 887 nM (active). For `CCN1C(=O)c2ccccc2[S@](=O)c2ccc(C(=O)NCc3ccc(C#N)cc3)cc21`, the Potency was 223 nM (active). In the case of `CCN1C(=O)c2ccccc2S(=O)(=O)c2ccc(C(=O)NCc3ccc(OC)cc3)cc21`, the activity, negative = inhibition was -113%. With `CN1C(=O)c2ccccc2[S@](=O)c2ccc(C(=O)NCCN3CCCC3)cc21` the Potency was 4450 nM (active). In the case of `CN1C(=O)c2ccccc2S(=O)c2ccc(C(=O)Nc3ccccc3)cc21` (stereo not given), the Potency was 280 nM (active). `CCN1C(=O)c2ccccc2S(=O)c2ccc(C(=O)NCc3ccccc3OC)cc21` (stereo not given) was tested, and the activity, negative = inhibition was -21.4% (active). `CCN1C(=O)c2ccccc2S(=O)c2ccc(NC(=O)Cc3ccc(OC)cc3)cc21` (stereo not given) was tested, and the Potency was 705 nM (active). For `CCN1C(=O)c2ccccc2S(=O)c2ccc(C(=O)NCc3ccc4c(c3)OCO4)cc21` (stereo not given), the Potency was 112 nM (active). `CCN1C(=O)c2ccccc2[S@@](=O)c2ccc(C(=O)NCc3ccc(OC)cc3)cc21` was tested, and the activity, negative = inhibition was -112%. For `CCN1C(=O)c2ccccc2[S@](=O)c2ccc(C(=O)N[C@H](C)c3ccc4ccccc4c3)cc21`, the Potency was 70.5 nM (active). For `CN1C(=O)c2ccccc2S(=O)c2ccc(C(=O)NCc3cccc(Cl)c3)cc21` (stereo not given), the Potency was 280 nM (active). In the case of `CN1C(=O)c2ccccc2S(=O)c2ccc(C(=O)NCc3ccccn3)cc21` (stereo not given), the Potency was 223 nM (active). With `CCCN1C(=O)c2ccccc2S(=O)c2ccc(C(=O)NCc3ccc(OC)cc3)cc21` (stereo not given) the Potency was 1770 nM (active). Work on `CCN1C(=O)c2ccccc2S(=O)c2ccc(C(=O)NCc3cc(OC)c(OC)c(OC)c3)cc21` (stereo not given) yielded an activity, negative = inhibition of 23.4%. With `CCN1C(=O)c2ccccc2S(=O)c2ccc(C(=O)NCc3ccccc3)cc21` (stereo not given) the Potency was 705 nM (active). In the case of `CN1C(=O)c2ccccc2S(=O)c2ccc(C(=O)NCc3ccc(Br)cc3)cc21` (stereo not given), the Potency was 70.5 nM (active). With `CCN1C(=O)c2ccccc2S(=O)c2ccc(C(=O)NCc3ccc(C#N)cc3)cc21` (stereo not given) the Potency was 141 nM (active). In the case of `CCN1C(=O)c2ccccc2[S@](=O)c2ccc(C(=O)NCc3ccc(F)cc3)cc21`, the Potency was 353 nM (active). In the case of `CN1C(=O)c2ccccc2[S@](=O)c2ccc(C(=O)NCc3ccc(Cl)cc3)cc21`, the Potency was 445 nM (active). `CN1C(=O)c2ccccc2[S@](=O)c2ccc(C(=O)NCc3ccc(Br)cc3)cc21` was tested, and the Potency was 70.5 nM (active). In the case of `COc1ccc(CNC(=O)c2ccc3c(c2)N(C)C(=O)c2ccccc2S3=O)cc1` (stereo not given), the Potency was 112 nM (active). `COc1ccc(NC(=O)c2ccc3c(c2)N(C)C(=O)c2ccccc2S3=O)cc1` (stereo not given) was tested, and the Potency was 11200 nM (active). With `COc1ccc(CNC(=O)c2ccc3c(c2)N(Cc2ccccc2)C(=O)c2ccccc2S3=O)cc1` (stereo not given) the Potency was 88.7 nM (active). In the case of `CCN1C(=O)c2ccccc2S(=O)c2ccc(C(=O)NC(C)c3ccccc3)cc21` (stereo not given), the Potency was 353 nM (active). For `CN1C(=O)c2ccccc2S(=O)c2ccc(C(=O)NCc3cccnc3)cc21` (stereo not given), the activity, negative = inhibition was -114% [at 4.65 µM] (active). With `CN1C(=O)c2ccccc2[S@@](=O)c2ccc(C(=O)NCCc3cccs3)cc21` the Potency was 88.7 nM (active). In the case of `CN1C(=O)c2ccccc2S(=O)c2ccc(C(=O)NCCN3CCCCC3)cc21` (stereo not given), the Potency was 112 nM (active). With `CCN1C(=O)c2ccccc2S(=O)c2ccc(C(=O)Nc3ccc(OC)cc3)cc21` (stereo not given) the Potency was 887 nM (active). In the case of `CCN1C(=O)c2ccccc2[S@](=O)c2ccc(C(=O)NCc3ccc(OC)cc3)cc21`, the Potency was 8870 nM (active). In the case of `CCN1C(=O)c2ccccc2S(=O)c2ccc(C(=O)NCc3ccc(F)cc3)cc21` (stereo not given), the Potency was 705 nM (active). For `CCN1C(=O)c2ccccc2S(=O)c2ccc(C(=O)NCc3ccc(C(C)(C)C)cc3)cc21` (stereo not given), the Potency was 353 nM (active). With `CCN1C(=O)c2ccccc2S(=O)c2ccc(C(=O)NCc3ccc(C(F)(F)F)cc3)cc21` (stereo not given) the Potency was 141 nM (active). In the case of `CCN1C(=O)c2ccccc2[S@](=O)c2ccc(C(=O)N[C@H](C)c3ccc(Br)cc3)cc21`, the Potency was 8870 nM (active). With `CN(C)CCCNC(=O)c1ccc2c(c1)N(C)C(=O)c1ccccc1S2=O` (stereo not given) the activity, negative = inhibition was -85.7% [at 4.65 µM] (active). For `CN1C(=O)c2ccccc2[S@](=O)c2ccc(C(=O)NCc3cccnc3)cc21`, the Potency was 177 nM (active). For `CCN1C(=O)c2ccccc2S(=O)c2ccc(C(=O)OCc3ccc(OC)cc3)cc21` (stereo not given), the Potency was “inactive”. `CCN1C(=O)c2ccccc2S(=O)c2ccc(C(=O)NCc3ccc(OC)cc3)cc21` (stereo not given) was tested, and the Potency was 88.7 nM (active). In the case of `CCN1C(=O)c2ccccc2S(=O)c2ccc(C(=O)NCc3ccc(SC)cc3)cc21` (stereo not given), the Potency was 223 nM (active).
